Among all 65,000 compounds or so, about 2,100 (3.2%) showed an effect of 50% or more. The median lay at about -52%. The full list was thinned out, with strong results kept by preference.

The test system of this assay is Plasmodium falciparum. The assay can be described thus: Screen against P. falciparum Asexual Blood Stage (ABS), at 5uM. The assay is classed as functional, Dd2. As to conditions: tested at 5 uM.
Turning to `Cc1nc(NCc2ccccn2)c2c(n1)c(C)nn2C`, the INHIBITION is given as -26.7%.
To `O=C(NCCCn1ccnc1)N1CCCC1c1ccncc1` (stereo not drawn) belongs -65.7%; to `CC(C)(C)c1nccc(N2CCC(OCCN3CCCCC3)C2)n1` (stereo not drawn), 62.5%; to `Cc1c(Cl)c(CN2CCCC2Cn2cncn2)nc2ccccc12` (stereo not drawn), 16.2%.
Turning to `COc1ccc2[nH]nc(CN3CCC(C(=O)N4CCCCC4)CC3)c2c1`, the INHIBITION was 13.7%.
To `Cc1nc(CN(C)CC2CCCN(CCc3ccc(Cl)cc3)C2)n(C)n1` (stereo not drawn) belongs 54.3%.
The same measure for `CC(C)C1=NOC2(CCN(Cc3c[nH]c4ccccc34)CC2)C1`: 2.84%; for `Cc1ccc(N2N=C(C(=O)N(C)Cc3ccco3)NCC2=O)cc1`: -13.2%; for `Cc1ccc(C)c(OC2CCN(C(=O)CNc3ccccc3Cl)CC2)c1`: -76.6%.
Take `N#Cc1cccc(CN2C(=O)C3(CCNCC3)Nc3ccccc32)c1`: the INHIBITION worked out at 67.9%.
The same measure for `OC1(CNCc2csc(-c3ncccn3)n2)CCCNC1` (stereo not drawn): -26.6%; for `CN1CCC2(C=C(C(=O)N(C)C)c3ccccc32)CC1`: 61.5%; for `COCCN(C)C[C@@H]1CCC[C@@H]2CN(c3ncccn3)C[C@@H]21`: 33.9%.
On to `c1ncc2c(n1)CN(Cc1nc(-c3ccoc3)no1)CC2`, for which the INHIBITION is 58.7%.
The same measure for `CCC1CCC(NCCN2CCOCC2)CC1` (stereo not drawn): 5.69%; for `CC(C)CO[C@H]1CN(S(=O)(=O)c2cn(C)cn2)[C@@H]2CCCO[C@H]12`: -26.7%; for `COc1c(CNC2(c3noc(C)n3)CCC2)c(C)nn1C`: -55.5%.
The same measure for `Cc1ccc(C(=O)Nc2ccc(S(=O)(=O)/N=C3\CCCN3C)cc2)s1`: -13.1%; for `CC1CCCN1C1CCN(C(=O)c2cccc(-c3ccoc3)c2)CC1` (stereo not drawn): 53.6%.
Regarding `O=C(CSCCN1CCOCC1)N1CCc2ccccc2C1`, the INHIBITION is on record as -92.5%.
To `CCNC(=O)[C@@H]1C[C@@H](N)CN1Cc1ccc(-c2ccccc2C#N)o1` belongs -71.4%.
To `c1ccc(CN2CCCn3nnc(Cn4cccc4)c3C2)nc1` belongs -33.7%; to `Cc1noc(C)c1CN1C(=O)[C@@H]2CC[C@H]1CN(Cc1cccnc1N)C2`, -49.1%.
The same measure for `Cc1n[nH]cc1CNCc1cccc(OCC(F)(F)F)c1`: 57.9%; for `Cc1noc(C)c1-c1cccc(CC2CCN(C(=O)c3cscn3)C2)n1` (stereo not drawn): -100%.
Take `Cc1nc(CN2CCC(c3nc4cc(Cl)ccc4o3)CC2)oc1C`: the INHIBITION is on record as -53.1%.
`O=C(NCc1cccnc1)[C@@H]1C[C@H]2[C@H](CCN2c2ncccn2)O1`: the INHIBITION came to -112%.
The same measure for `CCOC(=O)CC1(Nc2nc(C)nc3c2cnn3C)CCCCC1`: -25.2%; for `Cn1cc(C(=O)NCc2cn3c(n2)CN(C2CCOCC2)CC3)cn1`: -26.8%.
Regarding `COc1cc2c(cc1CN1CCCCC1CN1CCOCC1)CCC2` (stereo not drawn), the INHIBITION is listed as 65.9%.
To `CCN1CCC(NC(=O)NCC(O)c2ccc(Cl)c(F)c2)CC1` (stereo not drawn) belongs -34.9%.
For `CNc1nc(N2CCN(CC=C(C)C)C(CCO)C2)nc2c1CCC2` (stereo not drawn), the INHIBITION was -7.97%.
To `O=C(CCN1CCCCC1c1cc2ccccc2[nH]1)N1CCOCC1` (stereo not drawn) belongs 39.3%.

The values above are taken from ChEMBL document CHEMBL4513216, “Probing the Open Global Health Chemical Diversity Library for Multistage-Active Starting Points for Next-Generation Antimalarials” (ACS Infect Dis, 2020).
